Measurements published in PubChem BioAssay AID651718 (The Scripps Research Institute Molecular Screening Center, 2012).
The campaign covered roughly 360,000 compounds. About 2,700 (0.75%) were called active. Cut-off read from the data, not from the text of the source: active = inhibition above about 4.5%; inactive = the rest. The list comes from a sample in which actives are over-represented; it also holds similar structures and randomly drawn compounds.

test system: Methionine sulfoxide reductase A (Bos taurus); test: inhibition of methionine sulfoxide reductase A – biochemical, absorbance, bovine, HTS, primary screen (AID 651718); conditions: purified bovine MsrA, absorbance read-out; at 15.5 µM; active compounds read high;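 note: 0% = vehicle wells with enzyme and 100% = reference inhibitor wells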

**Q.** Which inhibition does the source give for `CCc1nnc(NC(=O)c2ccco2)s1` here?
**A.** 2.11% (inactive)

**Q.** For `O=C(CNC(=O)C1COc2ccccc2O1)N/N=C/c1cc(Br)c(O)c(Br)c1` (centres undefined), which inhibition is on record?
**A.** 4.96% (active)

**Q.** Which inhibition does the source give for `COc1cc(C2C(C(=O)c3sc(C)nc3C)=C(O)C(=O)N2CCN(C)C)cc(OC)c1OC` (centres undefined) here?
**A.** 18.4% (active)

**Q.** For `Cn1nnnc1SCC(=O)Nc1sccc1C(N)=O`, which inhibition is on record?
**A.** 0.13% (inactive)

**Q.** `CCOC(OCC)c1ccc(/C=C\c2nccc(N)n2)cc1` was tested. Which inhibition did it give?
**A.** 4.82% (active)

**Q.** How did the inhibition turn out when `OC(CCl)CCl` was run?
**A.** -0.37% (inactive)

**Q.** Which inhibition does the source give for `CCN1CCCC1CNC(=O)c1cc2cc(OC)c(OC)cc2[nH]1` (centres undefined) here?
**A.** 2.2% (inactive)

**Q.** Which inhibition does the source give for `O=C(N/N=C/C=C/c1ccco1)c1cccs1` here?
**A.** 5.18% (active)

**Q.** With `Nc1nnnn1CC(=O)N/N=C/c1ccc(-c2cccc(Cl)c2)o1` as the molecule, how does the inhibition read?
**A.** 5.41% (active)

**Q.** How did the inhibition turn out when `CCN(CC)CC1(O)CCN(C(=O)c2ccc(Cl)c(Cl)c2)CC1` was run?
**A.** -0.14% (inactive)

**Q.** How did the inhibition turn out when `O=C(NCc1ccccc1)[C@@H]1CCCN1C(=O)[C@H]1CCCN1C(=O)c1cccc(Cl)c1` was run?
**A.** -0.24% (inactive)

**Q.** `COC(=O)c1cc2c(c3c4cc(F)ccc4n(S(=O)(=O)c4ccccc4)c13)C(=O)N(Cc1ccccc1OC)C2` was tested. Which inhibition did it give?
**A.** 1.35% (inactive)

**Q.** For `O=C(N/C(=C\c1ccc([N+](=O)[O-])cc1)C(=O)N1CCOCC1)c1cccc(Br)c1`, which inhibition is on record?
**A.** 2.94% (inactive)

**Q.** With `COCc1[nH]nc2c1C(c1ccccc1)N(c1ccccc1)C2=O` (centres undefined) as the molecule, how does the inhibition read?
**A.** 2.45% (inactive)

**Q.** `O=C(N/N=C/c1cccc(OC(=O)c2ccc([N+](=O)[O-])cc2)c1)c1cccnc1` was tested. Which inhibition did it give?
**A.** -0.13% (inactive)

**Q.** Which inhibition does the source give for `COC(=O)[C@]12C[C@H](CC(=O)NCCC(C)C)C(=O)N(CCc3ccc(OC)c(OC)c3)C1=C[C@H](C(C)(C)C)O[C@@H]2C` here?
**A.** -0.48% (inactive)

**Q.** Which inhibition does the source give for `CC(C(=O)NC1CCCC1)N1CCN(S(=O)(=O)c2ccccc2Cl)CC1` (centres undefined) here?
**A.** -0.92% (inactive)

**Q.** Which inhibition does the source give for `C/C(=N\Nc1ccccc1)c1cccs1` here?
**A.** -0.47% (inactive)

**Q.** With `CCN1C(=O)N[C@@H]2C[C@H](C(=O)N3CCCC3)[C@H](C)[C@H](c3ccccc3)C[C@@H]21` as the molecule, how does the inhibition read?
**A.** -0.32% (inactive)

**Q.** For `COc1ccc(CCNC(=O)CCc2ccccc2O)cc1OC`, which inhibition is on record?
**A.** -1.41% (inactive)

**Q.** For `O=c1c(F)cn(C2CCCO2)c(=O)n1Cc1ccccc1Cl` (centres undefined), which inhibition is on record?
**A.** 0.2% (inactive)

**Q.** How did the inhibition turn out when `Cc1ccc(S(=O)(=O)Oc2ccc(/C=N/NC(=O)c3c(Cl)cnn3C)cc2)cc1` was run?
**A.** 0.98% (inactive)

**Q.** With `O=C(NCc1ccccc1)[C@H]1CCCN1C(=O)[C@H]1CCCN1C(=O)c1cc(F)cc(F)c1` as the molecule, how does the inhibition read?
**A.** 0.16% (inactive)

**Q.** With `Cc1cc(C(=O)N/N=C/c2ccc(N3CCOCC3)cc2)c(C)o1` as the molecule, how does the inhibition read?
**A.** 5.02% (active)

**Q.** Which inhibition does the source give for `Nc1ncnc2c1ncn2[C@@H]1O[C@H](C(=O)N[C@@H](CCc2ccccc2)C(=O)NCC(=O)N2CCOCC2)[C@@H](O)[C@H]1O` here?
**A.** -0.08% (inactive)

**Q.** For `CCCCNC(=O)C(C)N(CCN(C)C)C(=O)CCCCCN1C(=O)NC(c2ccc(Cl)cc2)C(C(=O)OCc2ccccc2)=C1C` (centres undefined), which inhibition is on record?
**A.** 1.77% (inactive)

**Q.** Which inhibition does the source give for `COc1cccc(-c2cc(CNC(=O)[C@@H](Cc3ccccc3)NC(=O)[C@H]3O[C@@H](n4cnc(C(N)=O)n4)[C@H](O)[C@@H]3O)no2)c1` here?
**A.** -0.49% (inactive)

**Q.** Which inhibition does the source give for `CCOC(=O)N1CCN(C(=O)C[C@H]2C[C@@]3(C(=O)OC)C(=C[C@H](C4CCCC4)O[C@@H]3C)N(Cc3ccccc3)C2=O)CC1` here?
**A.** -0.08% (inactive)

**Q.** `Cc1ccc(NNC(=O)c2cccs2)cc1Cl` was tested. Which inhibition did it give?
**A.** -0.8% (inactive)

**Q.** How did the inhibition turn out when `CN(C)c1ccc(/C=N/NC(=O)c2ccc(Cn3cc(Br)cn3)o2)cc1` was run?
**A.** 4.19% (inactive)

**Q.** For `CN1/C(=C\C=C2\N=C(c3ccc(F)cc3)OC2=O)C(C)(C)c2ccccc21`, which inhibition is on record?
**A.** 0.34% (inactive)

**Q.** How did the inhibition turn out when `C[C@H]1[C@H](c2ccccc2)Oc2cc(Br)ccc2S(=O)(=O)N1Cc1cccc(F)c1` was run?
**A.** -0.62% (inactive)

**Q.** For `CCOc1ccccc1C(=O)N1CCC[C@@H]1C(=O)N1CCC[C@H]1C(=O)NCc1ccccc1`, which inhibition is on record?
**A.** 0% (inactive)

**Q.** For `COC(=O)c1c(-c2ccc(OC)cc2)c2c(c3c4cc(OC)ccc4n(S(=O)(=O)c4ccc(F)cc4)c13)C(=O)N(C)C2`, which inhibition is on record?
**A.** 1.35% (inactive)

**Q.** How did the inhibition turn out when `O=C(NC(Cc1c[nH]c2ccccc12)C(=O)N/N=C/c1ccc(Br)cc1)c1cccs1` (centres undefined) was run?
**A.** 1.85% (inactive)

**Q.** With `Cc1noc(C)c1NC(=O)Nc1ccc2c(c1)C(=O)N([C@H](C)CO)C[C@H](C)[C@H](CN(C)Cc1ccncc1)OCCCC[C@@H](C)O2` as the molecule, how does the inhibition read?
**A.** -0.23% (inactive)

**Q.** For `CCNC(=S)NNC(=O)c1ccc2ncccc2c1`, which inhibition is on record?
**A.** 0.98% (inactive)

**Q.** Which inhibition does the source give for `CN1C(=O)CN2CCc3ccccc3C2c2cc(Cl)ccc21` (centres undefined) here?
**A.** 1.04% (inactive)

**Q.** With `COc1cc(/C=C/C(=O)OCC(=O)N2CCOCC2)ccc1OCC#N` as the molecule, how does the inhibition read?
**A.** 2.74% (inactive)

**Q.** Which inhibition does the source give for `O=C(/C=C/c1ccco1)NC(=S)N1CCCCC1` here?
**A.** 2.5% (inactive)

**Q.** `COc1ccc(/C=C2\SC(=N)N(c3ccc(F)cc3)C2=O)cc1` was tested. Which inhibition did it give?
**A.** -0.72% (inactive)

**Q.** For `COCC1CCN(C(=O)C2CCC(=O)N(CC3CCCCC3)C2)CC1` (centres undefined), which inhibition is on record?
**A.** -0.21% (inactive)

**Q.** For `O=C(N/N=C/c1ccco1)c1ccc(C(=O)N/N=C/c2ccco2)o1`, which inhibition is on record?
**A.** 10% (active)

**Q.** Which inhibition does the source give for `CC(/C=N/NC(=O)c1ccncc1)=C\c1ccco1` here?
**A.** 4.8% (active)

**Q.** How did the inhibition turn out when `C[C@@H]1ON(C)[C@H]2C[C@H]3c4cc(N5CCOCC5)ccc4CCN3C[C@@H]12` was run?
**A.** -1.23% (inactive)

**Q.** With `CCc1n[nH]c(=S)n1/N=C/c1c[nH]c2ccc(Br)cc12` as the molecule, how does the inhibition read?
**A.** 0.05% (inactive)

**Q.** Which inhibition does the source give for `Clc1cccc(-c2nc3nc4ccccc4nc3n2Cc2ccco2)c1` here?
**A.** 4.87% (active)

**Q.** `Cc1ccc(OCCCC(=O)Nc2ccc(N3CCOCC3)cc2)cc1` was tested. Which inhibition did it give?
**A.** -1.28% (inactive)

**Q.** How did the inhibition turn out when `Cc1ccc(/C=N/NC(=O)Cn2nc(C)c(Br)c2C)o1` was run?
**A.** 1.58% (inactive)

**Q.** For `O=C(COc1cc(Cl)c(Cl)cc1Cl)NCCc1ccccn1`, which inhibition is on record?
**A.** -0.1% (inactive)

**Q.** How did the inhibition turn out when `CC(=O)c1ccc(S(=O)(=O)NCC2CCN(C(=O)C(=O)c3cccs3)CC2)cc1` was run?
**A.** 0.56% (inactive)

**Q.** For `O=C(OCc1cc2ccccc2[nH]c1=O)c1cccnc1`, which inhibition is on record?
**A.** -0.22% (inactive)

**Q.** With `COc1ccc(S(=O)(=O)c2c[nH]c(=S)[nH]c2=O)cc1Cl` as the molecule, how does the inhibition read?
**A.** 5.55% (active)

**Q.** `O=C(C(=O)N1CCC(CNS(=O)(=O)Cc2ccccc2)CC1)c1cc2ccccc2o1` was tested. Which inhibition did it give?
**A.** 1.99% (inactive)

**Q.** `O=C(O)c1ccc(F)c(S(=O)(=O)Nc2ccccc2)c1` was tested. Which inhibition did it give?
**A.** -0.45% (inactive)

**Q.** With `Cc1ccc(S(=O)(=O)Nc2nc(C)cc(N/N=C/c3ccc(O)cc3)n2)cc1` as the molecule, how does the inhibition read?
**A.** 9.28% (active)

**Q.** Which inhibition does the source give for `Cc1ccccc1N/N=C/c1ccc(N2CCOCC2)cc1` here?
**A.** 1.63% (inactive)

**Q.** With `COC(=O)N1Cc2ccnnc2CC1c1ccccc1Br` (centres undefined) as the molecule, how does the inhibition read?
**A.** -0.9% (inactive)

**Q.** How did the inhibition turn out when `COc1ccc(-c2ccc3c(n2)CCCN3S(=O)(=O)c2ccc(C)cc2)cc1` was run?
**A.** 1.35% (inactive)
